The sample as a whole holds a higher share of hits than the screen did.
G9a block: blocks human histone lysine methyltransferase G9a | Potency, µM (series often up to 102 µM), most hits filed as inhibitors | G9a H3K9 monomethylation, AlphaScreen, 2 h | AID 504332 | 350,000 compounds, 8.8% hits; also: nearly all actives have a fitted effect of over 75% in size
Target sequence (Q96KQ7 913-1193 limits assumed): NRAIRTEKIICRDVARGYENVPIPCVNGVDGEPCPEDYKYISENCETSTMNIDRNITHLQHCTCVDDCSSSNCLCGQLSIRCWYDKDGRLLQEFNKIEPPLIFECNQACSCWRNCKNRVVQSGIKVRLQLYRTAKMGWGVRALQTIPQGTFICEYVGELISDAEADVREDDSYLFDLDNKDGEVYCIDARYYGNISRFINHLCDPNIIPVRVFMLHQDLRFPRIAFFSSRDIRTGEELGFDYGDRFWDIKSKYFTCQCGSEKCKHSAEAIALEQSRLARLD
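AlphaScreen detection with an anti-monomethyl H3K9 antibody quantified product after a 2 h room-temperature reaction containing 500 nM biotinylated H3K9 peptide, 20 µM SAM and 20 nM enzyme, which had been preincubated 15 min with compound.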
ALOX12 inh: inhibitors of human 12S-lipoxygenase ALOX12 | P18054 | Potency, µM (series often up to 108 µM), most hits filed as inhibitors | AID 1671190 | purified 12hLO, xylenol orange hydroperoxide absorbance | 580,000 compounds, 1.1% hits
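Hydroperoxide product was detected by ferrous iron/xylenol orange as the 573 to 405 nm absorbance ratio. Arachidonic acid at 40 uM (final) was turned over for 30 min at room temperature by 150 nM human 12hLO, pH 7.0 Hepes buffer, after 15 min compound preincubation.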
VDR inhibitor: vitamin D3 receptor (human) inhibition. P11473. 400,000 compounds, 0.93% hits. VDR-SRC2-3 peptide fluorescence polarization, 2 h. Potency, µM, hits mostly inhibitors
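Signal is fluorescence polarization, reporting how far test compounds block the interaction of VDR with the SRC2-3 coregulator peptide after a 2 h room-temperature incubation.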
Sfp PPTase inh: inhibitors of Bacillus subtilis Sfp phosphopantetheinyl transferase | Biochemical Sfp PPTase activity, qHTS | Potency, µM, hits mostly inhibitors | 310,000 compounds, 3.5% hits | AID 1490;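 also: the enzyme is Sfp with the accession as filed and its product quenches rhodamine fluorescence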
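Compounds were incubated with enzyme (final 15 nM) for 15 min at room temperature before substrate addition started the reaction. Fluorescence at 525 nm excitation, 598 nm emission was recorded immediately and after 30 minutes.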
GRP78 ERSR act: ER stress response induction in glioma; 420,000 compounds, 0.02% hits; Potency, µM, actives largely listed as activators; U87-MG GRP78 promoter luciferase reporter, 16 h; AID 602332; also: series mostly up to about 76 µM; nearly all actives have a fitted effect of over 35% in size
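ERSR induction read as luciferase luminescence (Bright-Glo, 10 min at room temperature) in stably transfected human U87-MG glioma cells exposed to compounds for 16 h, using GRP78 as sensor.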
Of the large screens only hits and unclear results are named; the others gave an inactive call; ! = not active in a repeat. Calls follow the shape of the dose curve; as a rule, active = well fitted curve in the direction sought with a large enough effect; inconclusive = small, poorly fitted or top-dose-only effect, or another doubt; inactive = no such curve, though single readings can be large; an effect the other way counts as inactive or inconclusive.

COc1ccccc1CN(C)C(=O)CC1C(=O)NCCN1CC1CCCCC1 (stereo unspecified)	none (no result: G9a block, VDR inhibitor, Sfp PPTase inh, GRP78 ERSR act)
CCOCC(=O)Nc1cccc(-c2nc3cccnc3s2)c1C	none
Cc1cnc(C(=O)Nc2nnc(C(C)C)s2)cn1	G9a block 1µM, Sfp PPTase inh inconclusive
CCOc1ccc(-n2nnc3c(=O)n(Cc4nc(-c5ccccc5Br)no4)cnc32)cc1	none (no result: G9a block, VDR inhibitor, Sfp PPTase inh, GRP78 ERSR act)
O=C(NCCCCNC(=O)C1CC1)C1CC1	none (no result: G9a block, VDR inhibitor, Sfp PPTase inh, GRP78 ERSR act)
CCOc1ccc(C(=O)Nc2nnc(C(C)C)s2)cc1OCC	G9a block 10µM, Sfp PPTase inh 89µM
Cc1ccc(S(=O)(=O)/C=C/CS(=O)(=O)c2ccc(C)cc2)cc1	none (no result: G9a block, VDR inhibitor, Sfp PPTase inh, GRP78 ERSR act)
CN(C)C(=O)c1ccc(-c2nc(-n3ccnc3)c3ccccc3n2)cc1	ALOX12 inh inconclusive
COc1cccc(Nc2ccc3c(n2)C(C)(C(=O)NCCc2ccccn2)CN(C)C3)c1 (stereo unspecified)	none (no result: G9a block, VDR inhibitor, Sfp PPTase inh, GRP78 ERSR act)
Cc1ccc(-n2c(C)cc(/C=N/NC(=O)c3ccncc3)c2C)cc1	G9a block inconclusive, ALOX12 inh inconclusive
O=C(NC1CC1)c1sc2cc([N+](=O)[O-])ccc2c1Cl	none
Cn1c(=O)[nH]c(=O)c2c1nc(N1CCCCC1)n2C/C=N/Nc1ccc(C(=O)O)cc1	G9a block 71µM
COc1ccc(/C=N/NC(=O)c2cccnc2)cc1Cn1nc([N+](=O)[O-])c(Br)c1C	G9a block 50µM (no result: VDR inhibitor, GRP78 ERSR act)
CN(C1CCCCC1)S(=O)(=O)CCNC(=O)c1ccccc1	VDR inhibitor inconclusive (no result: Sfp PPTase inh)
COC(=O)[C@H](CCSC)NC(=O)NC1CCN(Cc2ccccc2)CC1	none
Cc1ccc(-c2nc3cccnc3s2)cc1NC(=O)c1ccccc1Cl	none (no result: G9a block, VDR inhibitor, Sfp PPTase inh, GRP78 ERSR act)
Cc1ccc(CN(CC(=O)NC2CCCC2)C(=O)CSc2nnc(COc3ccccc3)o2)cc1	G9a block 32µM
CC(C)CCNC(=O)c1cc(-c2ccco2)nc2ccccc12	ALOX12 inh inconclusive
COc1ccc(S(=O)(=O)N2N=C(c3ccc(NS(C)(=O)=O)cc3)CC2c2ccco2)cc1 (stereo unspecified)	G9a block inconclusive, Sfp PPTase inh 56µM
Cc1ccc2c(c1)c(=O)c1c3n2CCN(C(=O)CCl)C3CC1 (stereo unspecified)	G9a block 11µM, VDR inhibitor inconclusive, Sfp PPTase inh 79µM
COC(=O)c1ccc2nc(CO[C@H]3CN(Cc4ccc(S(C)(=O)=O)cc4)C[C@H]3F)[nH]c2c1	none (no result: G9a block, VDR inhibitor, Sfp PPTase inh, GRP78 ERSR act)
Cc1ccc(S(=O)(=O)Nc2ccccc2NS(=O)(=O)c2ccc(C)cc2)cc1	ALOX12 inh 7.9µM (no result: G9a block, VDR inhibitor, Sfp PPTase inh)
COc1cccc(C(=O)Nc2ccc(S(=O)(=O)NCc3ccco3)cc2)c1	G9a block inconclusive
COc1ccc(-c2cc3ccc(OS(=O)(=O)c4ccc(C)cc4)cc3oc2=O)cc1OC	none (no result: G9a block, VDR inhibitor, Sfp PPTase inh, GRP78 ERSR act)
CC(C)(C)C(=O)NCCCC(=O)NCc1ccco1	none (no result: G9a block, VDR inhibitor, Sfp PPTase inh, GRP78 ERSR act)
CCOC(=O)c1c(NC(=S)NCC2CCCO2)sc(C)c1C (stereo unspecified)	G9a block 4.5µM, ALOX12 inh inconclusive, VDR inhibitor 89µM, Sfp PPTase inh 22µM
COc1ccc(CCc2nc3nccc(-c4ccc(OC)c(OC)c4)n3n2)cc1	none (no result: G9a block, VDR inhibitor, Sfp PPTase inh, GRP78 ERSR act)
CCCCOC(=O)c1ccc(NC(=O)COc2ccc3c(C)cc(=O)oc3c2)cc1	none (no result: G9a block, VDR inhibitor, Sfp PPTase inh, GRP78 ERSR act)
NC(=O)[C@H](CC1CCCCC1)NC(=O)[C@@H]1CN(S(=O)(=O)c2ccccc2)CCN1C(=O)c1cccs1	none (no result: G9a block, VDR inhibitor, Sfp PPTase inh, GRP78 ERSR act)
CCc1cccc(OCCCn2ccnc2)c1	G9a block 16µM, ALOX12 inh inconclusive
CC1(C)CC(=O)C2=C(C1)N1CCc3cc4c(cc3C1=CC2c1ccc(F)cc1)OCCCO4 (stereo unspecified)	ALOX12 inh 25µM (no result: G9a block, VDR inhibitor, Sfp PPTase inh, GRP78 ERSR act)
Cc1cccc(NC(=O)/C=C/c2cccs2)c1C	none (no result: G9a block, VDR inhibitor, Sfp PPTase inh, GRP78 ERSR act)
O=C(c1ccccc1)C(CN1CCCCC1)c1ccccc1 (stereo unspecified)	ALOX12 inh 45µM, VDR inhibitor 25µM (no result: G9a block, Sfp PPTase inh)
COc1cccc(/C=C2\SC(=S)N(NS(=O)(=O)c3ccccc3)C2=O)c1OC	G9a block 40µM, ALOX12 inh inconclusive
C#CCNC(=O)C1CN(c2cccc(Cl)c2)C(=O)N1 (stereo unspecified)	ALOX12 inh 50µM! (no result: G9a block, VDR inhibitor, Sfp PPTase inh, GRP78 ERSR act)
COc1ccc(CN2CCN(C(=O)c3cccs3)CC2)cc1	G9a block 10µM, ALOX12 inh inconclusive
Cc1ccccc1-c1ccc(C(=O)Nc2cccc(F)c2)o1	G9a block 10µM
O=C(OC1CCN(c2ncc(C(F)(F)F)cc2Cl)CC1)c1ccc(Cl)cc1	none (no result: G9a block)
COc1cccc(C2C=C(c3ccc(OC)cc3OC)Nc3nnnn32)c1 (stereo unspecified)	G9a block 45µM (no result: ALOX12 inh)
O=C(CSc1nnc(NC(=O)C2CC(=O)N(c3ccc(F)cc3)C2)s1)NCC1CCCO1 (stereo unspecified)	G9a block 44.7µM, ALOX12 inh inconclusive
Cc1ccc(C(=O)Nc2nc3ccccc3c(=O)s2)cc1	G9a block 8.9µM, VDR inhibitor inconclusive, Sfp PPTase inh 56µM
CCOC(=O)N1CCN(c2c(NCCCN(CC)CC)c(=O)c2=O)CC1	none
Cc1ccc(C(=O)OCC(=O)N2CCCc3ccccc32)cc1C	ALOX12 inh inconclusive (no result: Sfp PPTase inh)
O=C(O)Cc1ccc(C(=O)CSc2ccccc2)s1	G9a block 56µM, VDR inhibitor inconclusive

Assay outcomes (PubChem)
